Data on eight compounds can be found in PubChem BioAssay (Tox21).

Each structure is given as a SMILES string. Inconclusive results are not listed. The source holds several records for some structures; these can differ, active in one and inactive in another. Active and inactive are the calls of the source. Unless noted, calls come from the whole dose curve; as a rule, active = well fitted curve in the direction sought with a large enough effect in the repeat runs; inconclusive = weak or mixed curves; inactive = no such curve, though single readings can be large; an effect the other way counts as inactive or inconclusive.

The target of assay [1] is Luciferin 4-monooxygenase (Photinus pyralis) (UniProt P08659). The assay can be described thus: qHTS assay to identify small molecule inhibitors of firefly luciferase (AID 1224835). Note: nearly all actives have a fitted effect of over 25% in size. Note: potency is the fitted concentration of half-maximal effect. In a few lines: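 Biochemical qHTS: compounds run as interplate titrations against purified firefly enzyme, with D-luciferin and ATP each at its KM concentration. Light output recorded by CCD imaging.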
On the technique in general: qHTS replaces the single test concentration by a dilution series.

Assay [2] is described as follows: qHTS assay to identify small molecule agonists of the constitutive androstane receptor (CAR) signaling pathway - cell viability counter screen (AID 1224836). Note: nearly all actives have a fitted effect of over 45% in size. In a few lines: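 Compound titrations (15 concentrations) went onto HepG2-CYP2B6-hCAR cells 4 h after seeding, alongside PK11195 at a final 0.75 uM; a 23 h, 37 C/5% CO2 incubation preceded CellTiter-Fluor viability measurement.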

A short description of assay [3]: qHTS assay to identify small molecule antagonists of the constitutive androstane receptor (CAR) signaling pathway - cell viability counter screen (AID 1224837). Note: nearly all actives have a fitted effect of over 45% in size. In a few lines:
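CITCO at 50 nM final was added alongside compounds (15 concentrations) to double-stable hCAR/CYP2B6-2.2kb HepG2 cells. Following 23 hr at 37 C, cell viability was quantified by CellTiter-Fluor fluorescence intensity.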

Assay [4] can be described thus: qHTS assay to identify small molecule antagonists of the estrogen related receptor signaling pathway with the pleiotropic PPARgamma coactivator (PGC) from Tox21 10K library - cell viability counter screen (AID 1224840; active = well fitted cell-killing curve with a large enough effect in the repeat runs, not every such curve was filed as active; note: nearly all actives have a fitted effect of over 40% in size). In a few lines: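 Readout: fluorescence intensity from CellTiter-Fluor after 30 min at 37 C/5% CO2. Preceded by 17.5 h treatment of PGC/ERR cells with DMSO-dissolved compounds, added 6 h post-seeding.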

The target of assay [5] is Thyrotropin receptor (Homo sapiens) (UniProt P16473). The assay can be described thus: qHTS assay to identify small molecule agonists of the thyroid stimulating hormone receptor (TSHR) signaling pathway (AID 1224843; calls by dose curve; note: nearly all actives have a fitted effect of over 45% in size). The gist of the method: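 HEK293/TSHR, 800 cells/well; cpd 30 min RT; add cAMP-d2 + anti-cAMP-cryptate, 1 h RT; fluorescence read on plate reader. 15-pt titration, n=3.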

The nature of assay [6]: qHTS assay to identify small molecule agonists of the hypoxia (HIF-1) signaling pathway - cell viability counter screen (AID 1224844; calls by dose curve; note: nearly all actives have a fitted effect of over 50% in size). The gist of the method: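 In this counter screen, HRE-bla ME-180 cell viability after 17 hrs of compound exposure at 37C was read by CellTiter-Glo luminescence, multiplexed with the beta-lactamase reporter measurement.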
A short description of assay [7]: qHTS assay to identify small molecule agonists of H2AX (AID 1224845; active = well fitted activation curve with a large enough effect in the signal ratio in the repeat runs, not every such curve was filed as active; the % refers to the signal ratio). In a few lines: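 Wild-type CHO-K1 cells, plated overnight, exposed 3hr at 37C to 15 concentrations (0.76% DMSO final). Lysed, then HTRF anti-pH2AX (S139) cryptate and anti-H2AX-d2 antibodies, 24 hr room temperature; 665/620 nm emission read.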
Assay [8] is described as follows: qHTS assay to identify small molecule agonists of H2AX - cell viability counter screen (AID 1224847; calls by dose curve; note: top concentration of the series differs between compounds; nearly all actives have a fitted effect of over 30% in size). In a few lines:
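Read-out: CellTiter-Glo luminescence, 30 min RT. Cells: wild-type CHO-K1, 1000/well, 10% FBS, plated overnight at 37C. Treatment: 15 concentrations, 3 hr, 37C, 0.76% DMSO.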

A short description of assay [9]: qHTS assay to identify small molecule antagonists of the estrogen related receptor (ERR) signaling pathway from Tox21 library (AID 1224848). Note: nearly all actives have a fitted effect of over 50% in size. The gist of the method:
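Compounds dissolved in DMSO are pin-transferred onto ERR reporter cells (2,000 per well) that have settled for 6 h at 37 C. Plates then incubate 18 h at 37 C before ONE-Glo luciferase reagent and a luminescence read 30 min later.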

The nature of assay [10]: qHTS assay to identify small molecule agonists of the estrogen related receptor (ERR) signaling pathway from Tox21 library (AID 1224849; calls by dose curve; note: nearly all actives have a fitted effect of over 15% in size). As to conditions: ERR reporter cell line, ONE-Glo luciferase, 18 h; at 42.5 µM (top of the series). In a few lines: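 Luciferase activity in ERR pathway reporter cells served as the agonist readout; exposure lasted 18 h at 37 C, with ONE-Glo detection after 30 min at room temperature.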

Assay [11] can be described thus: qHTS RealTime-Glo MT Cell Viability Assay in HepG2 cells - 24 hour (AID 1224867). Note: nearly all actives have a fitted effect of over 50% in size. The gist of the method:
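Viability was tracked continuously by NanoLuc luminescence from prosubstrate reduced by living HepG2 cells, at successive time points over 40 h of compound exposure. Cells with reagent were preincubated 5 h at 37 °C before compound addition.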

Assay [12] is described as follows: qHTS RealTime-Glo MT Cell Viability Assay in HEK293 cells - 32 hour (AID 1224868). Note: top concentration of the series differs between compounds; nearly all actives have a fitted effect of over 50% in size. The gist of the method: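 Viability tracked continuously by luminescence as live cells reduce a prosubstrate for NanoLuc; HEK293 cells preincubated 5 h, compound-treated at 37 C, and read at 0, 8, 16, 24, 32 and 40 h.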
Assay [13] is described as follows: A CellTox Green Cytotoxicity Assay to monitor cytotoxicity in HEK293 cells - 0 hour (AID 1224869). Note: nearly all actives have a fitted effect of over 50% in size. In a few lines: (§1)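 Real-time, in one plate: 600 HEK293 cells/well with dead-cell DNA dye, pinned compound after 5 h, 37 C incubation over 40 h; viable cells give no appreciable fluorescence.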
Assay [14] can be described thus: qHTS RealTime-Glo MT Cell Viability Assay in HepG2 cells - 40 hour (AID 1224870). Note: nearly all actives have a fitted effect of over 50% in size. In a few lines: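 HepG2 cells (600/well) mixed with RealTime-Glo MT reagent, settled 5 h at 37 C/5% CO2 before compound addition. Nonlytic NanoLuc luminescence from viable-cell prosubstrate reduction read repeatedly during 40 h treatment at 37 C.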
Assay [15] in a line: A CellTox Green Cytotoxicity Assay to monitor cytotoxicity in HEK293 cells - 40 hour (AID 1224871). Note: nearly all actives have a fitted effect of over 45% in size. The gist of the method:
as §1

Assay [16] addresses Nuclear receptor subfamily 1 group I member 3 (Homo sapiens) (UniProt Q14994). Put plainly: qHTS assay to identify small molecule antagonists of the constitutive androstane receptor (CAR) signaling pathway (AID 1224838). Note: nearly all actives have a fitted effect of over 40% in size. In a few lines: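 Inhibition of CITCO-driven (50 nM final) CYP2B6 reporter expression is measured in HepG2 cells stably carrying hCAR. Fifteen compound concentrations are applied for 24 h at 37 C, followed by luciferase luminescence.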

For assay [17] the target is unchanged. The assay can be described thus: qHTS assay to identify small molecule agonists of the constitutive androstane receptor (CAR) signaling pathway (AID 1224839). Note: nearly all actives have a fitted effect of over 15% in size. The gist of the method: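 In this screen, CAR-driven CYP2B6 promoter activity is measured by luminescence in HepG2-CYP2B6-hCAR cells after 24 h with test compounds and 0.75 uM PK11195 (final concentration).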

Assay [18] can be described thus: qHTS assay to identify small molecule agonists of the hypoxia (HIF-1) signaling pathway (AID 1224846; active = well fitted activation curve with a large enough effect in the signal ratio in the repeat runs, not every such curve was filed as active; the % refers to the signal ratio). The gist of the method:
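ME-180 HRE-bla reporter cells; compounds in DMSO, 17 h at 37C; read-out beta-lactamase via CCF4-AM FRET.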

Assay [19] can be described thus: qHTS assay to identify small molecule antagonists of the estrogen related receptor signaling pathway with the pleiotropic PPARgamma coactivator (PGC) from Tox21 10K library (AID 1224841; call rule not given here). The gist of the method: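 One-Glo luminescence, measured after half an hour at room temperature, quantified reporter output of PGC/ERR cells. These had been plated at 2,000 per well, incubated 6 h, dosed with compounds in DMSO, then kept 18 h at 37 C.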

Assay [20] is described as follows: qHTS assay to identify small molecule agonists of the estrogen related receptor signaling pathway with the pleiotropic PPARgamma coactivator (PGC) from Tox21 10K library (AID 1224842). Note: nearly all actives have a fitted effect of over 15% in size. In a few lines:
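PGC/ERR reporter cell line, 2,000 cells per well, incubated 6 h at 37 C before 23 nL compound in DMSO was added. After 18 h at 37 C, One-Glo luminescence read following 30 min at room temperature.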
% is set by controls: 0 for no effect and ±100 for the full control effect.

Luciferin 4-monooxygenase (Photinus pyralis), sequence (P08659 whole entry, looked up): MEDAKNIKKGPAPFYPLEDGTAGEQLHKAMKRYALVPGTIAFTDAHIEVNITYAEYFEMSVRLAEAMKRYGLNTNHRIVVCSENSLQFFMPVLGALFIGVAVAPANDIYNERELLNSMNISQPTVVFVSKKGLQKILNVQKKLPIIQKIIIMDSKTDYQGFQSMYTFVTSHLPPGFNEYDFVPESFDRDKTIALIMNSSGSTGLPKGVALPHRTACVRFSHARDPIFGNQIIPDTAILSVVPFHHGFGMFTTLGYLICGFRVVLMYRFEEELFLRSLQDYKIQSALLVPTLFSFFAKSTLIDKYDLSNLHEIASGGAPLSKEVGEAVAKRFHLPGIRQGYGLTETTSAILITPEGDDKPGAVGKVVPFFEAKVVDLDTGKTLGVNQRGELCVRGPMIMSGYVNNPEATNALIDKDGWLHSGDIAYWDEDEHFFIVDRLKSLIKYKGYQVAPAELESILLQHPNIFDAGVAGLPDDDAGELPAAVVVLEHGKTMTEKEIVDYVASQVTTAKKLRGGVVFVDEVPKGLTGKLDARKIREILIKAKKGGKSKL
Thyrotropin receptor (Homo sapiens), sequence (P16473 whole entry, looked up): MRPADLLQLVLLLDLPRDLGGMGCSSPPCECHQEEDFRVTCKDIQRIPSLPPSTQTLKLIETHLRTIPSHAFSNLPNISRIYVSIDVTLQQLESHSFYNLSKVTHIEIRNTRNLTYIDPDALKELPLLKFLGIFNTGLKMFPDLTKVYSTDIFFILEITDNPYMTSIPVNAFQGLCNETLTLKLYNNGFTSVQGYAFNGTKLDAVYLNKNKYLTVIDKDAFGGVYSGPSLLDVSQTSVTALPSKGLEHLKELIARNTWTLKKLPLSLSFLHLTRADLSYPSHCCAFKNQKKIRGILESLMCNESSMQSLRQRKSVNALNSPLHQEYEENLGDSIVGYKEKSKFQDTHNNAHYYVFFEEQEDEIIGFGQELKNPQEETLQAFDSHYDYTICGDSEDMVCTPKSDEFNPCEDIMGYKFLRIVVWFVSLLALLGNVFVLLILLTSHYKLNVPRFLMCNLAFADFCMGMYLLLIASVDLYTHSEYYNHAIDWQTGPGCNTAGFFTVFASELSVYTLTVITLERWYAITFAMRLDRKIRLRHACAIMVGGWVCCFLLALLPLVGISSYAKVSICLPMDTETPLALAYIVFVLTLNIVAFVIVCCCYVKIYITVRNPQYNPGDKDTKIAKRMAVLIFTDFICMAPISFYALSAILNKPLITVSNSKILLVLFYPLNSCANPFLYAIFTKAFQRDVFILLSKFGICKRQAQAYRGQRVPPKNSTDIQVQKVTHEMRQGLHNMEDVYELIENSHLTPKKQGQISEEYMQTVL
Nuclear receptor subfamily 1 group I member 3 (Homo sapiens), sequence (Q14994 whole entry, looked up): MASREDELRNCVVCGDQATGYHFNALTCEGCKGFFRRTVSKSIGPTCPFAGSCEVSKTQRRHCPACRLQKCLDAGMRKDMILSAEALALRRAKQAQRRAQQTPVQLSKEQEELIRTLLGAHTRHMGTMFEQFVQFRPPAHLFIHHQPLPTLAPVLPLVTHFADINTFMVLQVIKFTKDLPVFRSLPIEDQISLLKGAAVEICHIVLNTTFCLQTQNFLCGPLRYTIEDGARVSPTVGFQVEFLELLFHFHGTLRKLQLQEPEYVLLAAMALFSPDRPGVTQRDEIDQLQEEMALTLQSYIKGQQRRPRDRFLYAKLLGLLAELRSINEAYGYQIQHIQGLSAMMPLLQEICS

For the compound `CC(N=C(NC#N)Nc1ccncc1)C(C)(C)C` (configuration not stated), the Potency result in assay [1], in assay [2], in assay [3], in assay [4], in assay [5] and in assay [6] was “inactive” in each case. For the same compound, the Potency entry in assay [7], in assay [8], in assay [9], in assay [11], in assay [12] and in [13] was “inactive” each time. Besides, the Potency entry in [14] and in [15] was “inactive” in each case. Moreover, the activity change, positive = activation in [10] is -15.5% (inactive).

Take `CCc1cccc(CC)c1NC(=O)CN(CC(=O)O)CC(=O)O`: the Potency entry in assay [1], in assay [2], in [16], in assay [17], in assay [4] and in [5] was “inactive” in each case. For the same compound, the Potency entry in [6], in [7], in assay [18], in assay [8], in [11] and in assay [12] was “inactive” throughout. For the same compound, the Potency result in assay [13], in assay [14] and in assay [15] was “inactive” throughout.

On to `CCCC(=O)OCOC(=O)C1=C(C)NC(C)=C(C(=O)OC)C1c1cccc(Cl)c1Cl` (configuration not stated), for which the Potency entry in assay [1], in [2], in assay [3], in assay [4], in [5] and in [6] was “inactive” throughout. The Potency entry in assay [7], in assay [18], in assay [8], in assay [12], in assay [14] and in [15] was “inactive” in each case.

Regarding `O=C(O)c1cc(=O)c2ccccc2o1`, the Potency result in [1], in assay [2], in assay [17], in [4], in [19] and in assay [20] was “inactive” each time. Moreover, the Potency result in [5], in [6], in [7], in assay [18], in assay [8] and in [9] was “inactive” in each case. The Potency result in [11], in [12], in [13], in assay [14] and in assay [15] was “inactive” each time. The activity change, positive = activation in [10] was -3.87% (inactive).

For the compound `CCc1oc2ccccc2c1C(=O)c1cc(I)c(O)c(I)c1`, the Potency entry in [1], in assay [2], in assay [3], in [4], in assay [5] and in assay [6] was “inactive” in each case. For the same compound, the Potency entry in assay [7], in [11], in assay [12], in assay [13], in [14] and in [15] was “inactive” each time.

`O=C(O)Cc1ccccc1Nc1c(Cl)cccc1Cl`: the Potency entry in [1], in assay [2], in assay [16], in assay [4], in assay [5] and in [6] was “inactive” throughout. Also, the Potency entry in assay [7], in assay [8], in [11], in assay [12], in assay [13] and in assay [14] was “inactive” in each case. The Potency result in assay [15] is “inactive”.

For the compound `CCCCC/C=C\C/C=C\CCCCCCCC(=O)O`, the Potency in [1] is 78.3 µM (active) and inactive. Besides, the Potency result in assay [2], in [3], in [4], in assay [5], in assay [7] and in assay [12] was “inactive” each time. The Potency entry in assay [14] and in [15] was “inactive” each time.

In the case of `COc1ccc(-c2coc3cc(O)ccc3c2=O)cc1`, the Potency in [1] was 2 µM (active). The Potency entry in assay [2], in assay [3], in assay [4], in assay [5], in assay [6] and in [7] was “inactive” in each case. Further, the Potency entry in assay [18], in assay [11], in assay [12], in assay [13], in assay [14] and in assay [15] was “inactive” in each case.
